Screens as filed in PubChem BioAssay.
The list is not random: actives were taken first. Their share in the collection is about 2.8%.
POLI inh: blocks human DNA polymerase iota activity | Q9UNA4 | Pol iota fluorescent replication assay, 10 min | Potency, µM (top dose mostly 115 µM), inactives show at the top dose activity, negative = inhibition, actives largely listed as inhibitors | 390,000 compounds, 1% hits | AID 588590; also: potency is read from the fitted curve at half-maximal effect
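Pol iota at 10 nM preincubated 15 min with compounds at room temperature; reaction started with fluorescent substrate, 50 nM final. Fluorescence read kinetically at 0 and 10 min; buffer-only wells as negative control.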
Pol beta inh: DNA polymerase beta (human) inhibition. Potency, µM (titrated, usually from 114 µM), without a hit: at the top dose activity change, negative = inhibition, most hits filed as inhibitors. AID 485314. Pol beta primer extension/strand displacement, fluorescence kinetic. P06746. 340,000 compounds, 1.3% hits; also: potency is read from the fitted curve at half-maximal effect; % is scaled to controls: 0 for no effect and ±100 for the full control effect
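Pol beta (10 nM) was preincubated with compound for 15 min at room temperature. The reaction was then started with 50 nM substrate and read immediately and after a further 10 min at room temperature.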
POLH inh: inhibitors of human DNA polymerase eta; 390,000 compounds, 1.2% hits; Q9Y253; Potency, µM (highest dose often 114 µM), for the others: top-dose activity change, negative = inhibition, usual class: inhibitors; AID 588591; recombinant Pol eta, fluorescent DNA replication assay; also: potency is read from the fitted curve at half-maximal effect; % is scaled to controls: 0 for no effect and ±100 for the full control effect
Target sequence (Q9Y253 whole entry, looked up): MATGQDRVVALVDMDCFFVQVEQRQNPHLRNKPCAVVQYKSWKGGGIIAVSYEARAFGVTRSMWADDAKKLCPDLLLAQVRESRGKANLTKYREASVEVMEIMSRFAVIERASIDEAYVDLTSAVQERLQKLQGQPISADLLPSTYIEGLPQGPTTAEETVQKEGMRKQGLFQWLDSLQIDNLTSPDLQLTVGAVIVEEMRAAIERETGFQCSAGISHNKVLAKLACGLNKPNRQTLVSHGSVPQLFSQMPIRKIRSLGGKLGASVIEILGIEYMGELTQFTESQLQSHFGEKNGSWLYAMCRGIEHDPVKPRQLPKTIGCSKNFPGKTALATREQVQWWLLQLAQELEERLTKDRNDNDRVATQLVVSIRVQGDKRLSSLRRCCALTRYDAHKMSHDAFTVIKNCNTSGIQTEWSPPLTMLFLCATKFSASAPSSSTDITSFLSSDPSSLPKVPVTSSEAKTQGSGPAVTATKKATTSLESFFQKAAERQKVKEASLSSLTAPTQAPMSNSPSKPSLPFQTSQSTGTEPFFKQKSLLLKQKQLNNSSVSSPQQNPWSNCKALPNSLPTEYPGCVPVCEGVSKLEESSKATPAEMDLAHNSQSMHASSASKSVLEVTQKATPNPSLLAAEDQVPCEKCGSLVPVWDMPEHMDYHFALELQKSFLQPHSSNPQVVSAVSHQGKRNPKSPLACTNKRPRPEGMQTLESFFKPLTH
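Pol eta (10 nM) was preincubated with compounds for 15 min at room temperature, after which fluorescent replication substrate (50 nM final) was added to start the reaction. Fluorescence was read kinetically at 0 and 10 min.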
WRN inhibitor: WRN helicase (human) inhibition. Q14191. WRN helicase unwinding, fluorescent forked duplex, kinetic. Potency, µM (doses to about 114 µM), inactives show at the top dose activity change, negative = inhibition, hits mostly inhibitors. 360,000 compounds, 0.46% hits. AID 651768; also: potency is read from the fitted curve at half-maximal effect; % is scaled to controls: 0 for no effect and ±100 for the full control effect; nearly all actives have a fitted effect of over 55% in size
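Screening of the MLSMR collection measured strand separation of a quenched forked DNA duplex (100 nM) by 20 nM WRN with 2 mM ATP, all final. Compounds were preincubated with enzyme 15 min at room temperature.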
PI5P4K alpha inh: blocks human PI5P4K alpha kinase activity; PI5P4Kalpha enzyme, ADP-Glo luminescence, 60 min; stronger effect = lower value; 330,000 compounds, 1.2% hits; AID 652105; max response, %; active = max response of -50% or lower; inconclusive = between -30% and -50%; inactive = -30% or higher; also: value at the top dose of about 77 µM; % is scaled to controls: 0 for no effect and ±100 for the full control effect
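Human PI5P4Kalpha with substrate in 0.038 M HEPES pH 7.4, 0.28 mM EGTA, 0.1% CHAPS, 5% DMSO; reaction started with 5 microM ATP (final), 60 min at room temperature. ADP formed read by ADP-Glo luminescence.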
Pol kappa inh: inhibitors of human DNA polymerase kappa; purified Pol kappa, fluorescent DNA synthesis assay, 10 min; Q9UBT6; 400,000 compounds, 0.53% hits; Potency, µM (top dose mostly 107 µM), for inactives: top-dose activity, negative = inhibition, actives largely listed as inhibitors; also: potency is read from the fitted curve at half-maximal effect; % is scaled to controls: 0 for no effect and ±100 for the full control effect
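Enzyme at 10 nM met test compounds for 15 min at room temperature. Substrate addition (50 nM final) began the reaction, which was monitored by fluorescence at 0 and 10 min.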
ADP-Glo counter: interferes with ADP-Glo detection without enzyme present; shares compounds with PI5P4K alpha inh; ADP-Glo detection counter-screen, luciferase luminescence, no enzyme; Potency, µM (doses to about 76.9 µM), for the others: top-dose activity change, negative = inhibition, usual class: inhibitors; 1,100 tested, under 10 active; AID 743285
Active calls of the source: *; [ ] = dose if it differs, or a comment. Unless noted, calls follow the shape of the dose curve; as a rule, active = well fitted curve in the direction sought with a large enough effect; inconclusive = small, poorly fitted or top-dose-only effect, or another doubt; inactive = no such curve, though single readings can be large; an effect the other way counts as inactive or inconclusive.

`Cc1cc(C)c(C)c(S(=O)(=O)N[C@@H](C)C(=O)OCc2cc(=O)n3cc(Br)ccc3n2)c1C` gave POLI inh 50µM*, Pol beta inh 8.9µM*, POLH inh inconclusive, WRN inhibitor -5%[11.6 µM], PI5P4K alpha inh -52*, Pol kappa inh inconclusive and ADP-Glo counter -2%.
Screening O=C1C2C(C(=O)N1/N=C/c1cc([N+](=O)[O-])ccc1O)C1C=CC2C12CC2 (stereo not drawn) returned POLI inh -3%, Pol beta inh 4%, POLH inh 8%, WRN inhibitor 5% and Pol kappa inh -1%.
Screening Nc1nc(N)c(N=Nc2ccccc2)c(=O)[nH]1 returned POLI inh -5%, POLH inh -14%, WRN inhibitor -14%, PI5P4K alpha inh -14 and Pol kappa inh -9%.
For O=C1NNC(c2ccccc2)=N/C1=C\c1ccccc1 the results were POLI inh inconclusive, Pol beta inh -2%, POLH inh -19%, WRN inhibitor 1%, PI5P4K alpha inh 2 and Pol kappa inh -16%.
`CCC(C(=O)NC1CCCC1)N(C(=O)c1snc(C(N)=O)c1N)c1ccc(OC)c(OC)c1` (stereo not drawn) gave POLI inh 67%, Pol beta inh -24%, POLH inh -4%, WRN inhibitor -6%, PI5P4K alpha inh -3 and Pol kappa inh 0%.
COc1cc2nc(COc3ccccc3[N+](=O)[O-])oc(=O)c2cc1OC was read as POLI inh -6%, Pol beta inh 13%, POLH inh -11%, WRN inhibitor -5%, PI5P4K alpha inh -57*, Pol kappa inh -9% and ADP-Glo counter 2%.
Cc1nnc(NC(=O)CSc2nnc3c(n2)[nH]c2ccccc23)s1 was read as POLI inh -22%, Pol beta inh 14%, POLH inh 11% and Pol kappa inh -7%.
`O=C(COc1cccc2ccccc12)Nc1ccc(Cl)cc1C(=O)O` gave POLI inh 8%, Pol beta inh inconclusive, POLH inh inconclusive, WRN inhibitor -15%, PI5P4K alpha inh -54*, Pol kappa inh -11% and ADP-Glo counter -1%.
`Cc1c(C(=O)OCC(C)C)[nH]c2c1C(=O)CC(c1ccco1)C2` (stereo not drawn) gave POLI inh inconclusive, Pol beta inh 25µM*, POLH inh 32µM*, WRN inhibitor -17%[57.1 µM], PI5P4K alpha inh -56*, Pol kappa inh -27% and ADP-Glo counter -13%.
Screening O=C(COc1ccc2ccccc2c1)Nc1cccc(C(=O)Nc2ccccc2C(=O)O)c1 returned POLI inh -6%, Pol beta inh 10%, POLH inh 28µM*, WRN inhibitor inconclusive, PI5P4K alpha inh -74*, Pol kappa inh -7% and ADP-Glo counter 1%.
For O=C(COC(=O)/C=C/c1ccccc1)NCc1ccco1 the results were POLH inh -4%, WRN inhibitor 7% and PI5P4K alpha inh -12.
`CCCCn1c(=O)[nH]c(=O)c2c1nc(-c1ccc(-c3ccccc3Br)o1)n2CC` gave POLI inh inconclusive, Pol beta inh -1%, POLH inh -7%, WRN inhibitor -17%, PI5P4K alpha inh -53*, Pol kappa inh -20% and ADP-Glo counter -1%.
Cc1ccc(NC(=O)c2ccc3c(c2)NC(=O)CS3)nc1 was read as POLI inh inconclusive, POLH inh -6%, WRN inhibitor -27%, PI5P4K alpha inh -57*, Pol kappa inh -11% and ADP-Glo counter -9%.
O=C(O)c1ccc(Cl)c(S(=O)(=O)Nc2ccc3[nH]c(=O)[nH]c3c2)c1 was read as POLI inh inconclusive, Pol beta inh 3.5µM*, POLH inh inconclusive, WRN inhibitor -27%, PI5P4K alpha inh -65*, Pol kappa inh inconclusive and ADP-Glo counter 5%.
For O=C(CCS(=O)(=O)c1ccc2c(c1)NC(=O)CS2)NCCc1ccc(Cl)cc1 the results were POLI inh 17%, Pol beta inh 7%, POLH inh -23%, WRN inhibitor -3%, PI5P4K alpha inh -60*, Pol kappa inh -4% and ADP-Glo counter 0%.
O=C(CSc1n[nH]c(-c2ccncc2)n1)c1ccccc1 was read as POLI inh inconclusive, Pol beta inh -27%, POLH inh -5%, WRN inhibitor -4% and Pol kappa inh -7%.
For CC1(c2cccc(Br)c2)NC(=O)N(CC(=O)c2ccc3c(c2)OCO3)C1=O (stereo not drawn) the results were POLH inh -5%, WRN inhibitor -3% and PI5P4K alpha inh -9.
Screening CC(C)(C)NC(=O)C(c1ccc(C#N)cc1)n1c(=O)c(-c2ccco2)nc2ccccc21 (stereo not drawn) returned WRN inhibitor -3%, PI5P4K alpha inh -57* and ADP-Glo counter 2%.
`Cc1ccc2cc(CCl)c(Cl)nc2c1` gave POLI inh 28%, Pol beta inh -16%, POLH inh -17%, WRN inhibitor -4%, PI5P4K alpha inh -79*, Pol kappa inh 5% and ADP-Glo counter 0%.
`CC1CCCC(C)N1C(=O)COC(=O)c1cc([N+](=O)[O-])ccc1N1CCOCC1` (stereo not drawn) gave POLI inh 4%, POLH inh -8%, WRN inhibitor 1%, PI5P4K alpha inh -5 and Pol kappa inh 0%.
CCC(C)COC(=O)c1ccc(C(=O)O)cc1 (stereo not drawn) was read as POLI inh 4%, Pol beta inh 13%, POLH inh 3%, WRN inhibitor 5%, PI5P4K alpha inh -64*, Pol kappa inh -14% and ADP-Glo counter -10%.
`COc1ccc(NC(=O)CCC(=O)N2CCC(c3ccccc3)=N2)cc1S(=O)(=O)N1CCCCC1` gave POLI inh 3%, POLH inh -8%, WRN inhibitor 2%, PI5P4K alpha inh -4 and Pol kappa inh 7%.
For O=C(NN=C1CCCC1)c1cc(-c2ccc(F)cc2)nc2ccccc12 the results were POLI inh 6%, Pol beta inh 15%, POLH inh -2%, WRN inhibitor -6%, PI5P4K alpha inh 3 and Pol kappa inh -6%.
Screening Cc1ccc2oc3c(c(=O)c2c1)C(c1cccc(O)c1)N(Cc1ccccc1Cl)C3=O (stereo not drawn) returned POLI inh 8%, Pol beta inh 0%, POLH inh -14% and Pol kappa inh -5%.
